Screening data: PubChem, Broad Institute
Wnt bcat act: activates Wnt/beta-catenin signaling in a reporter cell assay | activator, plate reader | activation, % at 9.35 µM | actives 1.2% (n = 300,000); in the data active = activation above about 30%, passing the limit was not always enough; inconclusive = no clear call, values can overlap the other calls;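 also: 0% = neutral control wells and 100% = positive control wells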
HSF-1 act: increases HSF-1 driven luciferase reporter signal; actives 1.7% (n = 300,000); activation, % at 9 µM; NIH3T3-HGL HSF-1 luciferase reporter, MG132, 8 h; 100% = twice DMSO control signal;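 active = mean replicate activation of at least 50% with a set share of replicates each reaching 50%; inconclusive = only one of those two conditions met; inactive = mean below 50% and too few replicates reaching it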;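 also: 0% = median of the neutral control wells and 100% = twice that signal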
HSF1 inh: HSF1 inhibition | NIH3T3-HGL HSE-luciferase, MG132-induced, luminescence 8 h; stronger effect = lower value | activity change, negative = inhibition, % at 7.5 µM (by protocol) | actives 0.77% (n = 300,000) | AID 2098;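 active = more than half of replicate wells show activity change below -50%, luminescence cut by over half; inconclusive = some wells, but at most half, below -50%; inactive = no replicate well below -50%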;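 also: luciferase reports HSF-1 transcriptional activity via heat shock element; 0% = median of DMSO wells and -100% = zero luminescence signal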
MITF TRPM1 HTS: MITF TRPM1 promoter activation in melanoma cells. SK-MEL-5 TRPM1-promoter luciferase, 24 h; % of positive control, neutral wells = 0. activation, % at 12.5 µM. actives 0.75% (n = 300,000). AID 588334;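 active = mean activation of at least 80% with every replicate also reaching 80%; inconclusive = mean reaches 80% but some replicate falls short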;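 also: 0% = neutral control wells and 100% = parthenolide positive control wells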
esBAF inh: SWI/SNF esBAF complex inhibition; mouse ES cells, Bmi1-luciferase knock-in reporter, 24 h; 100% = twice the neutral-well signal; reporter increase, % at 12.5 µM; actives 2% (n = 350,000); in the data active = activation above about 40%; inconclusive = no clear call, values can overlap the other calls;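 also: 0% = median of the plate's neutral control wells and 100% = double that signal; a rise in the Bmi1 reporter signal indicates esBAF inhibition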
* = called active by the depositor; u = inconclusive; x = not tested or not shown. Shown are actives, neighbours in structure and some others; about 3.9% of the full set was active somewhere.

SMILES	Wnt bcat act	HSF-1 act	HSF1 inh	MITF TRPM1 HTS	esBAF inh
O=[N+]([O-])c1ccc(N=Nc2ncc[nH]2)cc1	53.5*	-65.8	-66.3*	-13.3	-50.8
CN(C)C(=O)[C@H]1[C@H](CO)[C@H]2Cn3c(ccc(-c4ccccc4)c3=O)[C@H]2N1Cc1ccccc1	x	x	x	x	-2.8
O=C(Nc1ccccc1F)NC1CCCCCCC1	17.5	30.1	6.4	57.7	53.9*
CC(C)(C)c1cc(NC(=O)c2cccs2)no1	31.5*	22.3	18.0	62.7	-8.7
CN(c1ccc(C(=O)NCCSC(C)(C)C)cc1)S(=O)(=O)c1ccccc1	44.1*	16.5	7.2	7.2	0.4
Cc1ccc2[nH]c3c(c2c1)CC/C(=C/c1ccccc1)C3=O	-3.5	61.9*	34.7	x	90.6*
CNC[C@@H]1Oc2c(NC(=O)c3nc4ccccc4s3)cccc2C(=O)N([C@@H](C)CO)C[C@H]1C	x	x	x	x	-1.3
Cc1ccc(CNC(=O)CSc2nc3ccsc3c(=O)n2Cc2ccccn2)cc1	33.9*	17.1	-1.0	13.9	6.1
COc1ccc(-n2nnc3c(SCC(=O)N4CCCc5ccccc54)ncnc32)cc1	49.8*	57.2*	29.6	-15.7	1.5
O=C(Nc1ccc(F)c([N+](=O)[O-])c1)c1ccc2c(c1)OCCO2	20.3	1.0	9.3	55.6	49.8*
CNS(=O)(=O)c1cccc(C(=O)OCC(=O)c2cc(C)n(CC3CCCO3)c2C)c1 (stereo unspecified)	10.5	x	x	32.8	-5.6
Clc1ccc(CSc2cc3c(nn2)-c2ccccc2CC3)cc1	x	x	x	45.0	52.3*
Cc1cccc(C)c1N/C=C/c1onc(C)c1[N+](=O)[O-]	x	-13.8	-3.2	14.2	-0.7
Cc1ccc(-c2ccc(C(=O)O)c(C)n2)cc1	-3.0	-0.5	-2.7	-7.9	-5.3
CCc1ccc(NC(=O)CN(c2ccccc2)S(=O)(=O)N(C)C)cc1	-2.0	60.4*	12.7	-4.8	-2.7
CC(C)(C)c1ccc(S(=O)(=O)CCc2ccccn2)cc1	20.5	13.8	14.9	56.5	70.5*
O=C(NNC(=O)c1ccccc1Cl)c1ccncc1	-1.6	5.6	-4.6	1.6	-2.1
Cc1cc(NC(=O)COc2coc(CN3CCN(c4ccccc4F)CC3)cc2=O)no1	-2.4	-80.1	-74.6*	-8.0	x
O=C(COc1ccc(Br)cc1)Nc1ccc(-c2nnc(-c3ccco3)o2)cc1	x	51.0*	27.7	28.0	14.7
Cc1ccc(NC2=NC3(CCCC3)N=C(N)N2)c(C)c1	-0.4	82.6*	66.1	-18.8	-5.9
O=C(Nc1ccc2c(c1)CCC2)c1cc2ccccc2o1	23.7	62.8*	26.4	50.4	x
CN(Cc1ccccn1)C(=O)c1ccc2nc(Cc3cccc(Cl)c3)oc2c1	0.2	25.5	3.8	16.5	x
N#C[C@@H]1[C@@H](c2ccccc2)[C@@H](CO)N1C(=O)c1ccccc1F	x	x	x	x	-3.8
COc1ccc(OCCCSc2ncccn2)cc1	x	17.4	21.6	112.9*	56.8*
COc1ccc(/C=C/C(=O)NC2CCCCCCC2)cc1S(=O)(=O)N1CCOCC1	5.6	19.3	6.9	29.9	51.1*
SMILES	Wnt bcat act	HSF-1 act	HSF1 inh	MITF TRPM1 HTS	esBAF inh
CNC[C@H]1OCCCC[C@@H](C)Oc2ccc(N(C)C)cc2C(=O)N([C@@H](C)CO)C[C@H]1C	x	x	x	x	-7.8
O=c1c2ccccc2ncn1C1CCCCC1	x	17.0	-4.8	8.2	7.9
Cc1ccc(Nc2ncc3c(n2)CC(c2ccco2)CC3=O)c(C)c1 (stereo unspecified)	-5.4	29.9	2.8	10.4	54.1*
C[C@@H]1CCCCO[C@H](CN(C)C(=O)NC2CCCCC2)[C@H](C)CN([C@@H](C)CO)C(=O)c2cc(NC(=O)Nc3ccccc3)ccc2O1	x	x	x	x	4.6
COc1cccc(NC(=O)N2CCc3ccccc3C2)c1	25.9	6.7	11.6	78.9	50.1*
CCOc1ccc(-c2nnc(-c3ccccc3)o2)cc1	x	30.5	12.2	2.4	-58.7
Nc1nc2c(ccc3ccccc32)s1	-0.5	11.9	5.4	x	x
Clc1ccccc1-c1csc(Nc2cccnc2)n1	13.0	14.6	-1.9	31.2	63.1*
C[C@@H]1CN([C@H](C)CO)C(=O)c2cccc(NC(=O)c3ccncc3)c2O[C@H]1CN(C)Cc1ccc(Cl)c(Cl)c1	x	x	x	x	2.0
Oc1ccc(Br)cc1/C=N/N1CCCCC1	3.1	23.6	5.1	110.2*	x
C(=C\c1ccccc1)/CSc1nc2ncccc2[nH]1	-1.4	71.5*	43.1	55.5	u
CN(C)c1ccc(/C=N/NC(=S)NCc2ccccc2)cc1	1.6	55.3*	15.6	x	29.2
CCc1cc(=O)oc2c(C)c(OC(C)C(=O)NCCCN3CCOCC3)ccc12 (stereo unspecified)	-2.6	5.2	-6.1	-3.6	-0.4
C/C=C/c1cnc2c(c1)C(=O)N([C@@H](C)CO)C[C@@H](C)[C@H](CN(C)C(=O)Nc1ccccc1F)O2	x	x	x	x	-3.3
Cc1cc(C(=O)COC(=O)c2cccc(S(=O)(=O)N(C)C)c2)c(C)n1CC1CCCO1 (stereo unspecified)	36.9*	x	x	u	x
CCOC(=O)c1c(C(C)(C)C)oc2ccc(O)cc12	x	x	x	6.0	x
COc1ccc(NC(=O)CCOc2ccccc2)cc1	x	13.2	17.9	112.3*	49.2*
CCC(=O)N(C)C[C@@H]1Oc2ncc(Br)cc2C(=O)N([C@H](C)CO)C[C@@H]1C	x	x	x	x	0.9
COc1cc(NC(=O)COc2ccccc2Cl)ccc1NC(=O)c1cccs1	-8.3	-13.2	11.7	34.5	26.0
Cc1cc(N2CCOCC2)nc2ccc(NC(=S)N3CCN(c4ccccc4)CC3)cc12	2.6	22.3	6.4	-27.5	x
COc1cccc2oc3ccc(C#Cc4ccccn4)cc3c(=O)c12	39.5*	61.3*	34.3	44.9	0.6
CCOC(=O)c1c(C)nc2c3ccccc3ccn12	u	u	19.0	x	26.0
COC(=O)CNc1c(-c2ccccc2)nc2ccc(Br)cn12	x	51.3*	17.1	x	49.7*
Cc1ccc(C)c(OCc2cc(C(=O)NC3CCOC(C)(C)C3)no2)c1 (stereo unspecified)	12.1	19.3	9.9	17.1	50.9*
Cc1cc(C)nc(NC(=O)Nc2ccc3c(c2)OCO3)c1	-5.6	64.9*	29.4	47.1	x
CCC(=O)c1ccc(OCC(=O)Nc2ccc3c(c2)OCCO3)cc1	1.3	x	x	45.5	29.7
C[C@@H]1CN([C@H](C)CO)C(=O)c2ccccc2-c2ccccc2CO[C@@H]1CN(C)C(=O)c1ccccc1	x	x	x	x	5.1
Cc1ccc(CNC(=O)COc2ccc(C)nc2[N+](=O)[O-])cc1	3.4	-3.3	-0.8	1.1	-7.4
COCC(=O)N1C[C@@H](C)[C@@H](OC)CN(C)C(=O)c2cc(NC(=O)Nc3cccc(F)c3)ccc2OC[C@@H]1C	x	x	x	x	-0.4
Cc1cccc(-n2cc(CN3CCN(Cc4nccn4C)CC3)c(-c3cccc(F)c3)n2)c1	14.3	65.3*	27.5	21.6	x
